Compounds with a hit are over-represented: about 27% of the library has one in this group of screens.
Pyk2 oligo antag: antagonists of human Pyk2 oligomerization | AID 1347419 | 99,000 tested, 0.83% active | Q293 cells, Pyk2 FERM NanoBiT luminescence; stronger effect = lower value | z-score (the deposit names both 25 µM and 10 µM) | Q14289;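 active = Z-score of -3 or lower, scaled per plate to the spread of control and sample wells; inactive = z-score above -3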;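 note: negative z-score means lost luminescence so less FERM oligomerization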
Target sequence (Q14289 whole entry, looked up): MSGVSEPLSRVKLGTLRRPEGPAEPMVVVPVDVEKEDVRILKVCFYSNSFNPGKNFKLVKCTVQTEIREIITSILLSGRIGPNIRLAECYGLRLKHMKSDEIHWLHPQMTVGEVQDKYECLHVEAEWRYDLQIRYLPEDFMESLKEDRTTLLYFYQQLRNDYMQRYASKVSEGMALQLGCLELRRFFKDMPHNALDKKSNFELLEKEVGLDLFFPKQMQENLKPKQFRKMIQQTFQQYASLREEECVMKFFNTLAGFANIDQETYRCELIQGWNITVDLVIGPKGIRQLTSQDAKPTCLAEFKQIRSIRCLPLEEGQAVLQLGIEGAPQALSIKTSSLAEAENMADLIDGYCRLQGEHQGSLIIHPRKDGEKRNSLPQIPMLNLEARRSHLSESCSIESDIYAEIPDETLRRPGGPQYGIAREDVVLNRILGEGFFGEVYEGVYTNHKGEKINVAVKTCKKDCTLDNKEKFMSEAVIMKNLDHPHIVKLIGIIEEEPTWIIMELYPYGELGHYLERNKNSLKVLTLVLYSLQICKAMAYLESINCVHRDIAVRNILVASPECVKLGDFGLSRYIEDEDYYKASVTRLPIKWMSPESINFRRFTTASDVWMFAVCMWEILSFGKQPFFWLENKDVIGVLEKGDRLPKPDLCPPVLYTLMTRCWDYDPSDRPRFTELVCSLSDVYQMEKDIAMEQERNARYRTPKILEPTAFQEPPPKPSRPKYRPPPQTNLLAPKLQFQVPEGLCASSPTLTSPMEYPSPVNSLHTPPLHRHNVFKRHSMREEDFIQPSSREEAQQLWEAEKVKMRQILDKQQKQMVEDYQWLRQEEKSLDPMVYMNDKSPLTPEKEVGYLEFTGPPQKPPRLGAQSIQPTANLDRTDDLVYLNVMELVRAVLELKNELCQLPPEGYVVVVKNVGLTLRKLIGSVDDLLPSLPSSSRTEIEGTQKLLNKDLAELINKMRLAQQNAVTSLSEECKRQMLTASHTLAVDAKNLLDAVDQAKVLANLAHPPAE
Cav3 T inh: human Cav3.2 channel inhibition, primary screen | Cav3.2-expressing cells, Fluo-4 calcium fluorescence FDSS; stronger effect = lower value | 100,000 tested, 4% active | B-score at 10 µM;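 active = single-dose well whose peak fluorescence ratio is a statistical outlier from its plate by either plate-standardised score or position-corrected B-score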
CYP2C19 inh: blocks human cytochrome P450 2C19. P33261. CYP2C19 Supersomes, luciferin-H EGE luminescence, 30 min. inhibition, % at 5 µM. 96,000 tested, 21% active. AID 778;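 active = CYP2C19 inhibition above a set limit at 5 µM in the primary screen, cut at about 50% in these data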
CYP2C19 act: activators of human cytochrome P450 2C19 | P33261 | recombinant CYP2C19, luciferin-H EGE luminescence; stronger effect = higher value; 0 = fully inhibited enzyme, 1 = untreated enzyme | activation factor at 5 µM | 96,000 tested, under 10 active | AID 1025;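 active = activation factor of at least 2 at 5 µM in the primary screen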
CYP2C9 inhib: blocks human cytochrome P450 2C9. 96,000 tested, 20% active. P11712. AID 777. CYP2C9 Supersomes, luciferin-H conversion, luminescence. inhibition, % at 5 µM;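 active = blocking of liver enzyme CYP2C9 beyond about 50% at 5 µM, limit read from the data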
CYP2C9 act: increases human cytochrome P450 2C9 activity; P11712; recombinant CYP2C9, luciferin-H conversion, luminescence; stronger effect = higher value; factor 1 = untreated enzyme, 0 = blocked; activation factor at 5 µM; 96,000 tested, 1.4% active;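 active = activation factor of 2 or more for CYP2C9 at a 5 µM dose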
Hits are given with their value; i = inactive; nt = no result shown.

SMILES | Pyk2 oligo antag | Cav3 T inh | CYP2C19 inh | CYP2C19 act | CYP2C9 inhib | CYP2C9 act
COc1ccc(S(=O)(=O)CCC(=O)O)cc1 | i | i | i | i | i | i
Cc1cc(O)c(C(C)C)cc1NC(=O)Cn1nc(C)c2ccccc2c1=O | i | i | i | i | 69 | i
O=C(CSCc1ccccc1)Nc1ccc(S(=O)(=O)N2CCOCC2)cc1 | i | i | i | i | i | i
COc1ccccc1C(=O)Oc1ccc(C(C)(C)C)cc1 | i | i | i | i | i | i
Cc1nn(C)c(C(=O)Nc2ccc(Cn3cccn3)cc2)c1[N+](=O)[O-] | i | nt | i | i | i | i
CN1CCN(S(=O)(=O)c2ccc(N(C)CC(=O)Nc3ccc(F)cc3)nc2)CC1 | nt | i | nt | nt | nt | nt
CS(=O)(=O)c1ccc2nc(NC3(C(F)(F)F)N=C4SCCN4C3=O)sc2c1 (centres undefined) | i | i | i | i | 92 | i
COc1ccc(Nc2ncnc3c2cnn3Cc2ccccc2)cc1 | i | i | 55 | i | i | i
CC(C)(C)c1ccc(Oc2cccc(C3CC(=O)C(C4NCCc5ccccc54)C(=O)C3n3cncn3)c2)cc1 (centres undefined) | i | i | i | i | i | i
O=C(O)C1CC=CCC1C(=O)NCc1ccc2c(c1)OCO2 (centres undefined) | i | i | nt | nt | nt | nt
CCOc1ccc(C2c3cc(OC)c(OC)cc3CC(=O)N2c2ccc(OC)cc2)cc1 (centres undefined) | i | i | i | i | i | i
O=C(CSc1nnc(CNC(=O)c2ccccc2F)o1)c1ccccc1 | i | i | i | i | i | i
CCOc1ccc(NC(=O)CN(C)c2nnnn2-c2ccccc2)cc1OCC | i | i | 72 | i | i | i
C#CCNC(=O)C1=C[C@H](C(C)(C)C)C[C@H](OCCCCO)O1 | nt | i | nt | nt | nt | nt
O=C1C=C(N2CCN(C3=CC(=O)CCC3)CC2)CCC1 | i | nt | i | i | i | i
COc1ccc(C)cc1NC(=O)CN(c1ccccc1)S(C)(=O)=O | i | i | i | i | 51 | i
C=CCn1c(SCc2cc(=O)n3ccsc3n2)nnc1C1CCCCC1 | i | i | 88 | i | i | i
c1nc(N2CCOCC2)c2c3c(sc2n1)CCCC3 | i | nt | 65 | i | i | i
Cc1cc(C)nc(SCCC(=O)Nc2cccc3ccccc23)n1 | i | i | i | i | i | 2.5
O=C(O)c1ccccc1NS(=O)(=O)c1ccccc1C(F)(F)F | i | i | i | i | 66 | i
COC(=O)C1=C(C)N(CC2CC2)C(=O)N[C@H]1c1ccccc1 | nt | i | nt | nt | nt | nt
COc1ccc(Cl)cc1CSc1n[nH]c(C)n1 | i | i | 88.4 | i | i | i
CCCCCCOC(=O)Sc1nc2ccccc2o1 | i | i | 51.8 | i | 65.1 | i
Cn1c(=O)c2c(nc(CN3CCC(C(N)=O)CC3)n2CCCc2ccccc2)n(C)c1=O | i | i | 59.3 | i | 70.7 | i
C=CCn1c(=N)n(CC(=O)OCC)c2ccccc21 | i | nt | i | i | i | i
SMILES | Pyk2 oligo antag | Cav3 T inh | CYP2C19 inh | CYP2C19 act | CYP2C9 inhib | CYP2C9 act
Cc1ccc2oc(=O)n(Cc3ccccc3OC(C)C)c2c1 | i | -6 | 86 | i | 85 | i
O=C(Nc1cccc2ccccc12)N1CC=CCC1 | i | i | i | i | i | i
CCOCc1nc(C)c(Cl)c(NS(=O)(=O)c2ccc(N)cc2)n1 | i | i | i | i | i | i
O=C1CC(c2cccs2)Cc2nc(NCC3CCCO3)ncc21 (centres undefined) | i | i | 85 | i | 74 | i
CCOC(=O)C(NC(=O)c1ccccc1)(N1CCOCC1)C(F)(F)F (centres undefined) | i | i | i | i | i | i
Clc1ccc(Cl)c(OCc2cc(-c3ccccc3Cl)on2)c1 | i | i | i | i | i | i
CC1(C)CC(=O)C2=C(C1)N=C1c3ccccc3C(=O)C1C2c1ccc(Cl)cc1 (centres undefined) | i | i | 81 | i | 92 | i
CCOC(=O)C1=C(C)Nc2ccccc2N=C1NC(=O)c1cccc(S(=O)(=O)N(C)C)c1 | i | i | i | i | 93.4 | i
CC(C)C[C@H](NC(=O)c1[nH]cnc1C(=O)N[C@@H](C)c1ccccc1)C(=O)OCc1ccccc1 | nt | i | nt | nt | nt | nt
CN(C)P(=NC(=O)COc1ccc(Cl)cc1Cl)(N(C)C)N(C)C | i | i | 92 | i | i | i
Cc1snc(S(=O)(=O)Cc2ccccc2Cl)c1C#N | i | i | i | i | i | i
COc1ccc(C2C(C(=O)c3ccc(C)o3)=C(O)C(=O)N2c2cc(C)on2)cc1OC (centres undefined) | i | i | i | i | i | i
Fc1ccc(-n2c(Cc3ccccc3)nnc2SCc2nc(-c3cccs3)no2)cc1 | i | i | i | i | 74.5 | i
O=C(COc1ccc(Cl)cc1)N1CCN(C(=O)c2cccc(F)c2)CC1 | i | i | i | i | i | i
COc1ccc(Cc2nnc(NC(=O)c3cccs3)s2)cc1 | i | i | i | i | 69 | i
c1ccc(C2Nc3ccccc3-c3nc4ccccc4n32)nc1 (centres undefined) | i | i | nt | nt | nt | nt
Cc1c(C(=O)OC(C)C)[nH]c2c1C(=O)CC(C)(C)C2 | i | i | 75 | i | 76 | i
CS(=O)(=O)N(Cc1ccco1)CC(O)Cn1c2ccccc2c2ccccc21 (centres undefined) | i | i | 63 | i | 59 | i
CC(C)(c1ccccc1)c1ccc(OCCn2cnc3ccccc3c2=O)cc1 | i | -6.55 | i | i | i | i
O=C1C2C3C=CC(CC3)C2C(=O)N1/N=C/c1ccc(O)cc1 (centres undefined) | i | i | i | i | i | 2
CCOc1c(S(=O)(=O)N2CCCC2)ccc(Cl)c1Cl | i | i | 92.7 | i | i | i
O=C(c1ccccc1Oc1ccccc1)N1CCN(c2ccccc2F)CC1 | i | -5.4 | 79 | i | 90 | i
CC(=O)CSc1nnc(-c2ccncc2)n1C | i | i | i | i | i | i
CCOc1cc2[nH]c(=O)n(CCC(=O)N3CCN(c4ccccc4OC)CC3)c(=O)c2cc1OCC | i | i | i | i | 67.2 | i
Cn1nc(-c2ccc(OCC(=O)Nc3ccccc3)cc2)c2ccccc2c1=O | i | i | 81 | i | 68 | i
SMILES | Pyk2 oligo antag | Cav3 T inh | CYP2C19 inh | CYP2C19 act | CYP2C9 inhib | CYP2C9 act
Cc1noc(C)c1C(=O)N1CCC(Cc2ccccc2)CC1 | i | i | 99 | i | 73 | i
CS(=O)(=O)Nc1ccc(C(=O)NCc2ccco2)cc1 | i | i | i | i | i | i
CCCOc1ccc(NC(=O)CC2C(=O)N(C)C(=S)N2Cc2cccs2)cc1 (centres undefined) | i | -3.87 | nt | nt | nt | nt
O=C(CC1Sc2ccccc2NC1=O)OC(C(=O)NCCc1ccccc1)c1cccnc1 (centres undefined) | i | nt | 55.1 | i | i | i
O=[N+]([O-])c1ccc(OCc2cn([C@@H](CO)c3ccccc3)nn2)c(Br)c1 | nt | i | nt | nt | nt | nt
O=C(COc1ccc(Cl)cc1)Nc1nc(-c2cccs2)cs1 | i | i | nt | nt | nt | nt
